Many of the other results were omitted from the sample, so hits are more common in it than they were.
Tgondii IFNg: blocks Toxoplasma gondii growth in the presence of IFN-gamma | activity change, negative = inhibition, % (test concentration not listed) | hit rate 3.8% among 69,000 | Toxoplasma gondii growth in IFN-gamma-treated host cells; stronger effect = lower value; in the data active means activity change below about -70%, passing the limit was not always enough;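 further: host cells are HeLa cells infected with Toxoplasma gondii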
The depositor's hits bear a star; i = inactive; ! = not active in a repeat.

SMILES	Tgondii IFNg
COc1ccc(S(=O)(=O)N2CCN(C)c3ncccc3C2)cc1	-2
O=C(C(=O)N1CCC(c2ccccc2Cl)C1)c1ccco1 (centres undefined)	-5
CN1CCN(c2ncnc3ccc(-c4cccc5[nH]ccc45)cc23)CC1	-76*
CCC1=NOC(CNC(=O)c2cnn3ccn(C)c23)C1 (centres undefined)	-45
O=C1CC(c2ccccc2)=NN1c1ccccc1	-39
CC(=O)Nc1ccc(C(=O)N2CCN(C(=O)c3ccco3)CC2)cc1	-52
C[C@@H]1CCCCO[C@H](CN(C)C(=O)Nc2ccc(C(F)(F)F)cc2)[C@H](C)CN([C@H](C)CO)C(=O)c2cc(NS(=O)(=O)c3cn(C)cn3)ccc2O1	-83*
O=C(NCCc1csc(-c2cccc(F)c2)n1)C(=O)Nc1ccc(F)cc1	-37
CC(C)CNC(=O)Cn1ncc2c(N3CCCCCC3)ncnc21	77
Fc1ccc(-c2noc(-c3ccc4c(c3)OCO4)n2)cc1	6
CCOc1ccc(CC(=O)NCCc2csc(-c3cccc(C)c3)n2)cc1	i
O=C(c1cc(-c2ccccc2)on1)N1C[C@H](O)[C@@H](N2CCOCC2)C1	4
c1ccc2c(c1)CCC(N1CCN(Cc3cc4n(n3)CCNC4)CC1)C2 (centres undefined)	12
CN(C(=O)c1ccccc1C(=O)N(C)C1CCS(=O)(=O)C1)C1CCS(=O)(=O)C1 (centres undefined)	10
COc1ccc(-c2nc(NC3CCN(Cc4ccccc4)CC3)c3ccccc3n2)cc1	-51
Cc1ccsc1[C@@H]1CCN(C(=O)c2cccc(=O)[nH]2)C[C@H]1O	1
Cc1nc(C(C)C)sc1CNC(=O)c1cnc(N2CCOCC2)nc1	-12
COc1ccc(C(O)C(=O)NCc2nn(C)c3ccc(C)cc23)cc1 (centres undefined)	10
CN(C)C(=O)[C@@H]1CCO[C@@H]2CCN(Cc3cnn(C)c3)C[C@H]21	-6
COc1ccc([C@@H]2C[C@H](NC(C)=O)C[C@H](CC(C)C)O2)c(OC)c1OC	-1
COCCC(=O)N1CCC2(CCOCC2COCC2CC2)CC1 (centres undefined)	5
CCOc1ccc(-c2nc3c(s2)CN(S(=O)(=O)c2ccccc2C)CC3)cc1	-94*
COc1cccc2c(=O)c(C/C=C(/C)Cl)c(C)[nH]c12	-81*
CCC(C)Nc1nc(-c2nnc(-c3cccc(C)c3)o2)nc2ccccc12 (centres undefined)	-60
CC(=O)Nc1ccc(C#CC2(NC(=O)c3ccc(C)nc3)CCCCC2)cn1	63
SMILES	Tgondii IFNg
O=c1cc(-c2ccccc2)oc2cc(O)ccc12	28
CN(C)c1ncc2c(n1)[C@H]1CN(Cc3ccccc3F)C[C@@H]1S(=O)(=O)C2	-103*
O=S(=O)(Nc1ccc(-c2cc3cc(Cl)ccc3o2)cc1)c1ccccc1	-52
CCN1c2ccc(C)cc2C(=O)NC12CCN(C(=O)c1cccc(F)c1)CC2	55
O=S(=O)(c1ccccc1)N1CC2CN(Cc3ccc(Cl)cc3)C2C1 (centres undefined)	-106*
COc1ccc(CN2CCC(c3cc(C(C)C)n[nH]3)CC2)c(F)c1F	-4
Cn1nc(C(=O)NC(C)(C)C)c2ccccc2c1=O	13
Cc1nccn1Cc1cccc(C(=O)O)c1	-31
CCC1=NOC(Cn2c(=O)n(C(CC)CC)c3ncc(C(=O)O)cc32)C1 (centres undefined)	-2
Cc1ccc(S(=O)(=O)NCCc2csc(-c3ccc(Cl)cc3)n2)s1	-18
O=C(N/N=C/c1ccc([N+](=O)[O-])o1)c1ccc(O)cc1	-81*!
O=c1[nH]cc(Nc2ccccc2)c(=O)[nH]1	27
C#CCN1C(C)=C(C(=O)OC)C(c2cccc([N+](=O)[O-])c2)C(C(=O)OCC)=C1C (centres undefined)	15
O=C(c1cccs1)N1CCc2c([nH]c3ccccc23)C1c1cccnc1 (centres undefined)	10
c1csc(-c2[nH]ncc2-c2ccnc(N3CCOCC3)n2)c1	-106*
O=C(Nc1ccc2c(c1)OCO2)c1cc2nc(-c3ccco3)cc(C(F)(F)F)n2n1	-54
O=C(COc1ccccn1)N1CCC(C(O)(c2ccccc2)c2ccccc2)CC1	44
COc1cc(Nc2nc(-c3nnc(-c4ccccc4)o3)nc3ccccc23)cc(OC)c1OC	-125*
O=C(NCC1CCCO1)c1csc(-c2ccc(N3CCCC3)nc2)n1 (centres undefined)	-113*
N#C/C(=C/c1ccc(O)c(O)c1)C(=O)NCc1ccccc1	-3
CC(C)n1nc(CN(C)C)c2c1CN(C(=O)CC1CC1)CC2	5
COc1cccc(-n2c(=O)c(C(=O)Nc3cc(C)ccc3C)c(O)c3cccnc32)c1	-2
C1=CCC(c2cn(Cc3ccccc3-n3cccn3)nn2)CC1 (centres undefined)	-6
C[C@]12CCC3c4ccc(O)cc4CCC3C1CCC2=O (some centres undefined)	-79*
COC(=O)c1c(NCc2ccc(C)o2)c2cccc(Cl)c2[nH]c1=O	-62
SMILES	Tgondii IFNg
CCOC(=O)c1nc(Nc2ccc(CC)cc2)c2ccccc2n1	-38
COCCNC(=O)c1nc(-c2cccc(F)c2)n2c1CCCCC2	94
CC(C)(C)c1csc(=S)n1CCc1ccc(Cl)cc1	-87*
CC(=O)Nc1ncc(-c2cccc(C3CCCN(C(=O)OC(C)(C)C)C3)n2)s1 (centres undefined)	-61
COCCNC(=O)c1cncc(N(C)S(=O)(=O)c2ccccc2)c1	48
O=C(c1cccc(Cl)c1)N1CCC(N2CCc3ccccc32)CC1	i
CCOc1ccc(-c2nc(Cn3nnc(C(=O)Nc4cccc(C)c4C)c3C)c(C)o2)cc1	23
COc1ccc(CCN(C)CCc2ccc(OC)c(OC)c2)cc1OC	5
COCc1cc(CN2CC3(CCNCC3)CC2C(=O)O)ccc1OC (centres undefined)	-7
Cc1ccc2[nH]cc(CN3CCCN(C(=O)c4ccco4)CC3)c2c1	21
COc1ccccc1CNC(=O)c1c(O)c2cccnc2n(-c2ccc(F)cc2)c1=O	-74*
O=C(c1cccs1)N1CCC(NCCOc2ccccc2Cl)CC1	-8
C=CCN1CCC2(CC1)CC(NC(=O)[C@H]1CCCO1)c1ccccc1O2 (some centres undefined)	1
Cc1ccc(-c2nc(C)c(CCNC(=O)C(=O)Nc3ccccc3C)s2)cc1	-39
Cc1cccc(-c2ccc([C@H]3[C@@H](CO)N4CCCCN(S(=O)(=O)c5ccccc5F)C[C@H]34)cc2)c1	-80*
COc1cc(CCC(=O)N2CCc3onc(-c4ccccc4F)c3C2)ccc1C	-11
O=S(=O)(NCCc1csc(-c2ccc(F)cc2)n1)c1cc(F)ccc1F	-5
COC(=O)C1=C(C)NC(C)=C([N+](=O)[O-])[C@H]1c1ccccc1C(F)(F)F	-34
COc1cccc(CC(=O)N2C[C@H]3C[C@@H](Cc4nc(C)no4)O[C@@H]3C2)c1	20
Cc1nccn1CC1(CNC2CSCCSC2)CC1	-3
O=C(NCC1CC1)[C@@]12CCCN(c3ncccn3)[C@H]1CN(c1ncccn1)C2	8
CCN(CC)c1ncnc2c1cnn2CC(=O)NCc1cc(F)cc(F)c1	32
Cc1oc(-c2ccccc2)nc1Cc1noc(-c2cccnc2)n1	-87*
CCN1CCCC1Cn1c(=O)n(CC2CCCCO2)c2cc(C(=O)O)ccc21 (centres undefined)	10
O=C(c1ccoc1)N1CC[C@H]2[C@@H]1CCN2c1nncs1	182
CC(=O)N1CCC2(CC1)OC(=O)C(C)=C2C(=O)N1CCN(c2ccc([N+](=O)[O-])cc2)CC1	103
Cc1cccc(C)c1NS(=O)(=O)c1cc2c3c(c1)CCC(=O)N3CCC2	-3
O=C(Nc1ccc(OCC2CCCO2)cc1)c1cccnc1 (centres undefined)	-19
